Assay results taken from PubChem BioAssay (NCATS).
Inconclusive results are not listed. The source made the active and inactive calls. The call rests on the fitted dose curve; in most records, active means well fitted inhibition curve with a large enough effect; inconclusive means small, poorly fitted or top-dose-only effect; inactive means flat fitted curve, though single readings scatter.

test system: HACAT; assay: qHTS assay to identify novel small-molecules to repurpose for Merkel cell carcinoma treatment (AID 1296009); conditions: MCC and control cell lines, CellTiter-Glo viability, 72 h; series mostly up to 44.8 µM; further: nearly all actives have a fitted effect of over 60% in size
Excerpt: MCC is a rare and aggressive neuroendocrine skin cancer with limited treatment options. Approximately 80% of MCCs have the Merkel cell polyomavirus (MCPyV) DNA integrated into the host genome (virus-positive: VP-MCC) and viral oncogenes drive oncogenesis. The remaining MCCs are virus-negative (VN-MCC) and are caused by UV mutagenesis. To identify novel treatments for VP-MCC and/or VN-MCC we screened three VP-MCC cell lines (WAGA, MKL-1, MKL-2), three VN-MCC cell lines (MCC-13, MCC-26, UISO), and four immortalized, non-transformed control cell lines (HaCaT, HEK293T, CRL7250, NIH-3T3) against ~2,400 compounds in the NCGC Pharmaceutical Collection (NPC) and ~1,900 compounds in the Mechanism Interrogation PlatE (MiPE). Using cell viability as a readout (CellTiter-Glo assay) we found both overlapping and distinct drugs that can be repurposed for the treatment of VP-MCC and VN-MCC.
A high-throughput screen was conducted in 1536-well white flat bottom plates (Corning) on a Kalypsys robotic system. Cell lines WAGA, MKL-1, MKL-2, MCC-13, MCC-26, UISO, HaCaT, HEK293T, CRL7250, and NIH-3T3 were screened against 2 small molecule annotated drug libraries NPC and MIPE in dose response (8 and 11 pt. respectively) measuring cell viability after 72 hours of incubation. […] A 1,536 pintool (Kalypsys) was used to transfer 23 nL of compound in DMSO to the 1,536-well assay plates. After 72 hr incubation at 37 degree celsius, 2.5 uL of CellTiter-Glo (Promega) was dispensed into each well using a BiorapTR. Plates were incubated at room temperature for 10 min, transferred to a ViewLux (PerkinElmer) and the luminescence was recorded using an exposure time of 2 seconds. Relative luminescence units (RLUs) were normalized to in-plate controls (no cells as a positive (cytotoxicity) control, DMSO as negative control) and the normalized data was processed using NCATS in-house software.

| SMILES | outcome |
| --- | --- |
| O=C(Nc1c(-c2cccs2)nc2ccccn12)c1ccc(Cl)cc1 | inactive |
| CNC(C)C(=O)NC(C(=O)N1CCCC1c1nc(C(=O)c2ccc(F)cc2)cs1)C1CCCCC1 (stereo not given) | inactive; activator |
| CC(C)(O)C1CCC(C)(C2CCC3(C)C4CCC5C(C)(C(=O)OC6OC(CO)C(O)C(O)C6O)C(O)CC(O)C56CC46CCC23C)O1 (stereo not given) | inactive [at 17.4 µM] |
| Cc1ccccc1NC(=O)Nc1ccc(CC(=O)N(C)[C@@H](CC(C)C)C(=O)NCC[C@H](NC(=O)[C@@H]2CCCN2S(=O)(=O)c2cc(Cl)cc(Cl)c2)C(=O)O)cc1 | inactive [at 17.4 µM] |
| C[C@@H]1O[C@@H](O[C@@H]2[C@@H](O)[C@@H](O[C@]3(CO)O[C@H](CO)[C@@H](O)[C@@H]3OC(=O)/C=C/c3ccc(O)cc3)O[C@H](CO)[C@H]2OC(=O)/C=C/c2ccc(O)cc2)[C@H](O)[C@H](O)[C@H]1O[C@@H]1O[C@@H](C)[C@H](O[C@@H]2OC[C@](O)(CO)[C@H]2O)[C@@H](O)[C@H]1O | inactive [at 9.27 µM] |
| CCOCc1cc(OC)c(-c2ccc(C[C@H](NC(=O)c3c(F)cccc3F)C(=O)O)cc2)c(OC)c1 | inactive |
| COc1c2c(c(C)c3c1C(=O)OC3)OC1(C)CC(O)C34OC(OC)(CC(OC(C)=O)C3(C)C1C2)OC4(C)C (stereo not given) | inactive [at 17.4 µM] |
| CCCCCCOc1cc2c(cc1N(C)c1ncc(C(=O)O)cn1)C(C)(C)CCC2(C)C | inactive |
| CNC(=O)c1cc(Oc2ccc3nc(N[C@@H]4CCCC[C@H]4O)sc3c2)ccn1 | inactive |
| C[C@@H]1CCC2C(C)(C)[C@H](O)CC[C@]2(C)[C@@]12Cc1c(O)cc3c(c1O2)CN([C@@H](CCC(=O)O)C(=O)O)C3=O (stereo not given in full) | inactive [at 17.4 µM] |
| CC(C)=CCC/C(C)=C/CO[C@@H]1O[C@H](CO)[C@@H](O)[C@H](O)[C@H]1O | inactive |
| C[C@@H]1O[C@@H](O[C@@H]2[C@@H](O)[C@H](O[C@H]3CC[C@@]4(C)C(CC[C@]5(C)C4CC=C4[C@@H]6CC(C)(C)CC[C@]6(C(=O)O[C@@H]6O[C@H](CO)[C@@H](O)[C@H](O)[C@H]6O)CC[C@]45C)C3(C)C)O[C@H](C(=O)O)[C@H]2O)[C@H](O)[C@H](O)[C@H]1O (stereo not given in full) | inactive [at 9.27 µM] |
| Cc1ccc(S(=O)(=O)n2ccc(-c3c(-c4ccc(Cl)cc4)noc3C)n2)cc1 | inactive |
| CCCC(=O)O[C@@H]1[C@@H]2[C@@H](OC(C)=O)[C@]3(C)C(=O)[C@H]4[C@@H](OC(C)=O)C(C)(C)C[C@H]4[C@]3(C)C(=O)[C@@]2(OC(C)=O)C[C@@H]1C | inactive [at 17.4 µM] |
| C[C@@H]1O[C@@H](O[C@H]2[C@@H]3C=CO[C@@H](O[C@@H]4O[C@H](CO)[C@@H](O)[C@H](O)[C@H]4O)[C@@H]3[C@@]3(CO)O[C@@H]23)[C@H](OC(=O)/C=C/c2ccccc2)[C@H](O)[C@H]1O | inactive [at 17.4 µM] |
| C=CC(C)(C)c1[nH]c2cc3c(cc2c1CC1NC(=O)C2CCCN2C1=O)C=CC(C)(C)O3 (stereo not given) | inactive [at 17.4 µM] |
| C=C(C)C1CCC(C)C12CC(O)C1(C)OC1C2OC(=O)C(N)CCC(=O)O (stereo not given) | inactive |
| O=C(O)c1c(O)c(-c2ccccc2)nc2ccccc12 | inactive |
| C/C=C/C1=CC2=C(CO1)C(=O)C(C)(O)C(OC(=O)c1c(C)cc(OC)cc1O)C2 (stereo not given) | inactive |
| CCC(C)/C=C(C)/C=C/c1cc2c(cn1)C(=O)C(C)(OC(C)=O)C(O)=C2Cl (stereo not given) | inactive |

| SMILES | outcome |
| --- | --- |
| Cc1cc(C(=O)Nc2cccc(C(=O)Nc3cccc(C(F)(F)F)c3)c2)on1 | inactive |
| CO/N=C(/C(=O)N[C@@H]1C(=O)N2C(C(=O)O)=C(Cn3ccc(=N)n3CCO)CS[C@H]12)c1csc(N)n1 | inactive |
| Cc1ccc(C)c(OCCn2cc(C(=O)O)c3ccccc32)c1 | inactive |
| COC(=O)C1=CO[C@@H](O[C@@H]2O[C@H](CO)[C@@H](O)[C@H](O)[C@H]2O)[C@H]2[C@@H]1C=C[C@@]21C=C([C@H](C)O)C(=O)O1 | inactive [at 17.4 µM] |
| COc1cc(OC)cc(C(=O)Nc2ccc(Cl)c(-c3nc4ccc(N(C)C)cc4[nH]3)c2)c1 | inactive |
| C=C1C(OC2OCC(O)C(O)C2O)CC2C(C)(C)C(O)CCC2(C)C1CC/C(C)=C\CO (stereo not given) | inactive [at 17.4 µM] |
| CC1(C)CCC(C)(C)c2cc(C3(c4ccc(C(=O)O)cc4)OCCO3)ccc21 | inactive |
| O=C(O)C1CN(Cc2ccc(-c3nc4cc(Cc5ccccc5F)ccc4s3)c(F)c2)C1 | inactive [at 9.27 µM] |
| COC(=O)C1=CO[C@@H](O[C@@H]2O[C@H](CO)[C@@H](O)[C@H](O)[C@H]2O)[C@@H]2C(COC(C)=O)=C[C@H](O)[C@H]12 | inactive [at 17.4 µM] |
| CC(C)=CCC/C(C)=C/CC/C(C)=C/COC1OC(COC2OCC(OC3OCC(O)C(O)C3O)C(O)C2O)C(O)C(OC2OC(C)C(OC3OC(C)C(OC4OCC(OC5OC(C)C(O)C(O)C5O)C(O)C4O)C(O)C3O)C(O)C2O)C1O (stereo not given) | inactive [at 9.27 µM] |
| CCC(C(=O)O)c1ccc(N2Cc3ccccc3C2=O)cc1 (stereo not given) | inactive |
| Cc1cccc(-c2[nH]c(Cc3cccc(C(N)=O)c3)nc2-c2ccc3nccnc3c2)n1 | inactive |
| CC(=O)O[C@@H]1[C@H](O[C@@H]2O[C@@H](CO)[C@H](O)[C@H]2O)[C@@H](O[C@@H]2O[C@@H](C)[C@H](O[C@@H]3OC[C@@H](O)[C@H](O)[C@H]3O)[C@@H](O)[C@H]2O)[C@H](OC(=O)[C@]23CCC(C)(C)C[C@H]2C2=CCC4[C@@]5(C)CC[C@H](O[C@@H]6O[C@H](C(=O)O)[C@@H](O)[C@H](O)[C@H]6O[C@@H]6O[C@H](CO)[C@H](O)[C@H](O)[C@H]6O)[C@@](C)(C=O)C5CC[C@@]4(C)[C@]2(C)CC3)O[C@@H]1C (stereo not given in full) | inactive [at 9.27 µM] |
| CS(=O)(=O)c1ccc(-c2nnc(/C=C/c3nnc(-c4ccc(C#N)cc4)o3)n2-c2ccccc2Cl)nc1 | inactive |
| CC(C)c1cc(C(=O)N2CC[C@H](NC(=O)C3CC3)C2)n[nH]1 | inactive |
| CS(=O)(=O)NCC1CCC(Nc2nc3c(s2)CCSc2ccccc2-3)CC1 (stereo not given) | inactive |
| CC1(C)CC[C@]2(C(=O)O[C@@H]3O[C@H](CO)[C@@H](O)[C@H](O)[C@H]3O)CC[C@]3(C)C(=CCC4[C@@]5(C)CC[C@H](O[C@@H]6O[C@H](C(=O)O)[C@@H](O)[C@H](O)[C@H]6O)[C@@](C)(CO)C5CC[C@]43C)C2C1 (stereo not given in full) | inactive [at 9.27 µM] |
| COc1ccc(-n2[nH]c(=O)c3[nH]c4cc(Cl)ccc4c(=O)c3c2=O)c(C)c1 | inactive |
| CCC1=CC2CN(C1)Cc1c([nH]c3ccccc13)[C@@](C(=O)OC)(c1cc3c(cc1OC)N(C)[C@H]1[C@@](O)(C(=O)OC)[C@H](OC(C)=O)[C@]4(CC)C=CCN5CC[C@]31[C@@H]54)C2 (stereo not given in full) | inactive [at 17.4 µM] |
| O=C(O)Cc1cn(C2OCC(O)C(O)C2O[C@@H]2O[C@H](CO)[C@@H](O)[C@H](O)[C@H]2O)c2ccccc12 (stereo not given in full) | inactive [at 17.4 µM] |
